TEAD-YAP block: TEAD-YAP interaction inhibition; HEK-TIYL cells, TEAD-Gal4/YAP UAS-luciferase luminescence; inhibition, % at 9.12 µM; 640,000 compounds, 1.4% hits; in the data active = inhibition above about 32%
GPR151 ag: human GPR151 activation | 650,000 compounds, 1% hits | activation, % at 11.2 µM | PathHunter beta-arrestin GPR151 cells, luminescence | Q8TDV0; in the data active = activation above about 4.9%
MITF inh: inhibitors of human MITF | inhibition, % at 2.6 µM | AlphaScreen MITF homodimerization, bead proximity signal | O75030 | AID 1259374 | 650,000 compounds, 0.91% hits; in the data active = inhibition above about 50%
FBW7 act: human FBW7 E3 ligase activation, primary screen; AlphaScreen FBW7–phospho-cyclin E peptide binding, activator screen; 650,000 compounds, 0.13% hits; Q969H0; normalized activity (activation), % at 26.1 µM; in the data active = normalized activity above about 1.9%;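 also: purified mutant Fbw7 with reduced substrate affinity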
Target sequence (Q969H0 whole entry, looked up): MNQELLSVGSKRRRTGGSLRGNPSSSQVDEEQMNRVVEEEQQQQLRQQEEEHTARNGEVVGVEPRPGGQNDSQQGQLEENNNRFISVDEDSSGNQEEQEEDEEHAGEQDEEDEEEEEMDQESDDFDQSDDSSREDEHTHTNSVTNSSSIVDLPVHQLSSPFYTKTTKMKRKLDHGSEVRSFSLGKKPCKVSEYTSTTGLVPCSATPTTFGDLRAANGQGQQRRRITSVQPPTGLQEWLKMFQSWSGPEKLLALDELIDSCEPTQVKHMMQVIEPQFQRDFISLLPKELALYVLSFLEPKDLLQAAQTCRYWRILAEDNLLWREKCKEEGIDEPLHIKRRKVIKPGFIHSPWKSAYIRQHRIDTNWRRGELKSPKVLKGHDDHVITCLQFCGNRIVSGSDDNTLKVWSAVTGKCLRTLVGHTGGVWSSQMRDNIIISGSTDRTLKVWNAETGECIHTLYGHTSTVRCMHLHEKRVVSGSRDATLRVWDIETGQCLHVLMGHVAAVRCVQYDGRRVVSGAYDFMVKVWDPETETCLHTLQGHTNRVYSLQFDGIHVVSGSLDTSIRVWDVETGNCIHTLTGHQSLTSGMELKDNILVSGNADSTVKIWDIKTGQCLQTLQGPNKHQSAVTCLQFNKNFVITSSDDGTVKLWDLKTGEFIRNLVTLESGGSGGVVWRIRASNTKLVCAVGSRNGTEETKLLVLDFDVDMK
MITF inh conf: confirmation of human MITF inhibitors. 4,700 compounds, 16% hits. inhibition, % at 2.6 µM. shares compounds with MITF inh. AlphaScreen MITF homodimerization, biotin/His-MITF beads. AID 1259372;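 active = inhibition above a cutoff derived from the DMSO control wells, cut at about 28% in these data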;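 also: inhibitors lower the bead chemiluminescence by keeping MITF from dimerizing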
AS interf DR: optically interferes with AlphaScreen signal in dose response; IC50, µM; AlphaScreen optical interference counterscreen, cell-free; shares compounds with MITF inh; 480 compounds, 6% hits; AID 1259373; call rule not given here
AlphaScreen intf2: optically interferes with AlphaScreen signal; LysRS AlphaScreen counterscreen, signal interference, triplicate; AID 1259376; inhibition, % at 2.6 µM; shares compounds with MITF inh; 4,700 compounds, 7.6% hits;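 active = inhibition above a cutoff derived from the DMSO control wells, cut at about 30% in these data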
Of the large screens only hits and unclear results are named; the others gave an inactive call (follow-up assays come after a bar, where shown); ! = a repeat was not active. This is a sample that favours compounds with a hit; in the whole collection about 3.4% have one here.

C(=N\c1nc2ccccc2s1)/Nc1nc2ccccc2s1	MITF inh 52.0 | MITF inh conf inactive | AlphaScreen intf2 inactive
NC(C(=O)Nc1ccc(-c2cn[nH]c2)cc1)c1ccc(Cl)cc1 (stereo unspecified)	none
COc1cc(C2C(C#N)=C(N)OC3=C2C(=O)CCC3)ccc1OC(C)=O (stereo unspecified)	none
CC(NCC(O)CO)c1ccc(-n2ccnc2)cc1 (stereo unspecified)	MITF inh 81 | MITF inh conf inactive | AlphaScreen intf2 inactive
Nn1c(SCC(=O)NCC2CCCO2)nnc1-c1cccs1 (stereo unspecified)	none
C=C1c2c(Cl)ccc(O)c2C(O)=C2C(=O)[C@]3(O)C(O)=C(C(N)=O)C(=O)[C@@H](N(C)C)[C@@H]3[C@@H](O)[C@H]12	MITF inh 63 | MITF inh conf 85 | AS interf DR inactive | AlphaScreen intf2 30!
Cc1nnsc1C(=O)N1CCC2(CC1)CC2C(=O)NCC1(c2ccccc2)CCCC1 (stereo unspecified)	none
COc1ccccc1N1CCN(c2ncnc3sc(C)c(C)c23)CC1	none
C=CCNC(=O)c1ccccc1Br	none
O=[N+]([O-])c1cccc(P(=O)(c2cccc([N+](=O)[O-])c2)N2CCOCC2)c1	MITF inh 51 | MITF inh conf inactive | AlphaScreen intf2 inactive
Cc1nnc(CNC(=O)c2ccc(-n3cccc3)cc2)o1	MITF inh 55 | MITF inh conf 55 | AS interf DR inactive | AlphaScreen intf2 inactive
CSC1=NSC2=NC(=O)/C(=C\c3ccc(C)o3)C(=N)N12	none
Fc1ccccc1CN1CCN(Cc2cccc3ccccc23)CC1	MITF inh 74 | MITF inh conf inactive | AlphaScreen intf2 inactive
Cc1cc(C)cc(NS(=O)(=O)c2ccc3c(c2)OCCN3C)c1	none
CC(=O)NC(NC(C)=O)c1ccc([N+](=O)[O-])cc1	none
CN1CCN(CCOCCOc2ccccc2Br)CC1	none
CCCCN1C(=O)NC2NC(=O)NC21 (stereo unspecified)	MITF inh 94 | MITF inh conf 86 | AlphaScreen intf2 54
CC(C)(C)c1cc(C(=O)N/N=C\C(Cl)=C\c2ccccc2)n[nH]1	none
N#Cc1ccccc1NC(=O)c1cc(Br)ccc1Cl	none
CC(C)NC(=O)C1CCN(Cc2ccc(C(F)(F)F)cc2)CC1	MITF inh 52 | MITF inh conf inactive | AlphaScreen intf2 inactive
COc1ccc(NC(=O)CSc2nc3c(cnn3-c3ccccc3)c(=O)[nH]2)cc1OC	none
O=C1/C(=C\N(C(=O)c2ccccc2)c2ccccc2)Sc2ccccc21	none
Cc1ccccc1CSc1nc(=O)n(CCCO)c2c1CCCC2	none
O=C(Cc1cccs1)Nc1nnc(SCC(=O)c2ccccc2)s1	none
NC(=O)NC(Cc1ccccc1)Cc1ccccc1	none
COc1cccc(CNCC(=O)Nc2ccc(N3CCCCCC3)cc2)c1	MITF inh 53 | MITF inh conf inactive | AlphaScreen intf2 inactive
Cc1cc(C)cc(C(=O)O/N=C(\N)c2cccnc2)c1	MITF inh 55.7 | MITF inh conf inactive | AlphaScreen intf2 inactive
Cc1nc2sccn2c1C(=O)Nc1ccccc1	none
O=C(Nc1ccc(-n2cccn2)cc1)C1CCN(Cc2cccc3cnccc23)CC1	none
CCOC(=O)c1sc(NC(=O)c2ccccc2)nc1C	none
CCOC(=O)C1=C(C)NC2=C(C(=O)CC(c3cccs3)C2)C1c1ccc(C)s1 (stereo unspecified)	none
S=c1[nH]nc(-c2ccncc2)n1/N=C/C=C/c1ccco1	MITF inh 70 | MITF inh conf 80 | AS interf DR inactive | AlphaScreen intf2 inactive
O=C(c1ccco1)N1CCN(Cc2ccccc2Br)CC1	MITF inh 60 | MITF inh conf inactive | AlphaScreen intf2 inactive
COc1ccc(Cl)cc1NC(=S)N(CCc1ccc(OC)c(OC)c1)Cc1ccccn1	none
COC(=O)c1ccc(COn2c(=O)c(-c3cc4ccccc4o3)[n+]([O-])c3ccccc32)cc1	none
CC(=O)Nc1ccc(S(=O)(=O)N2CCN(CC3CC4C=CC3C4)CC2)cc1 (stereo unspecified)	MITF inh 51 | MITF inh conf inactive | AlphaScreen intf2 inactive
O=C(OC1CCOC1=O)c1ccc(S(=O)(=O)NCc2ccco2)cc1 (stereo unspecified)	MITF inh 53 | MITF inh conf 52 | AS interf DR inactive | AlphaScreen intf2 inactive
COc1cc(NC(=O)c2ccc3nc(Nc4ccc(-n5ccnc5)cc4)sc3c2)cc(OC)c1OC	MITF inh 57.4 | MITF inh conf inactive | AlphaScreen intf2 inactive
O=C(/C=C/c1ccco1)NC(=S)NNC(=O)c1ccccc1O	TEAD-YAP block 58.2, MITF inh 61.0 | MITF inh conf 66.5 | AS interf DR inactive | AlphaScreen intf2 inactive
COc1cc(OC)cc(C(=O)N2CCN(Cc3ccccn3)CC2)c1	MITF inh 57.4 | MITF inh conf inactive | AlphaScreen intf2 inactive
Cc1ccc(C2=NN(CC(=O)NCCCN3CCC(C)CC3)C(=O)CC2)cc1	none
COC(=O)CSc1nc2ccc(N)cc2s1	MITF inh 63 | MITF inh conf inactive | AlphaScreen intf2 inactive
CC(=O)NC1(c2ccccc2)CCN(C(=O)N2CCOCC2)CC1	MITF inh 82 | MITF inh conf inactive | AlphaScreen intf2 inactive
CCN(CC)CC(O)CNCc1ccc(Cl)cc1 (stereo unspecified)	MITF inh 54 | MITF inh conf inactive | AlphaScreen intf2 inactive
COCCNCC(=O)Nc1ccc(CN2CCCCC2)cc1	MITF inh 53 | MITF inh conf inactive | AlphaScreen intf2 inactive
CC1(C)CC(=O)C2=C(C1)Nc1[nH]c(=O)[nH]c(=O)c1C2c1cccc([N+](=O)[O-])c1 (stereo unspecified)	none
CC(C)n1c(NCCN2CCOCC2)nc2c(NCCN3CCOCC3)ncnc21	MITF inh 66.8 | MITF inh conf inactive | AlphaScreen intf2 inactive
c1ccc(-c2ccccc2OCCCN2CCOCC2)cc1	MITF inh 90.7 | MITF inh conf inactive | AlphaScreen intf2 inactive
C#Cc1cccc(C(=O)N2CCOc3ccc(CN4CCN(C(C)=O)CC4)cc3C2)c1	none
Cc1ccc(CS(=O)(=O)CC2Nc3ccc(C(=O)N4CCN(c5cccc(C(F)(F)F)c5)CC4)cc3NC2=O)cc1 (stereo unspecified)	none
CCOC(=O)C1CCN(Cc2cn[nH]c2-c2ccccc2)CC1	MITF inh 55 | MITF inh conf inactive | AlphaScreen intf2 inactive
CCOC(=O)c1cnc2ccc(C(=O)OC)cc2c1Nc1ccccc1	none
Cc1ccc(C)c2c1CC(C)(C)NC2=S	MITF inh 70.5 | MITF inh conf inactive | AlphaScreen intf2 inactive
COc1ccccc1C(=O)Nc1nnc(SCC(=O)NC2CCCCC2)s1	none
